Assay results as given in PubChem BioAssay (NCI).
The panel holds about 83,000 compounds, 20% with a hit somewhere; the sample as a whole holds those more often.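 Cells were grown in 96-well plates and exposed to the test compound at a single concentration for 48 hours; results are reported as percent growth, with values below 10 considered active.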 Activity calls are given as the source filed them.

System: MCF7 breast
Assay: NCI-60 one-dose screen, 48 h (100 = growth as untreated, 0 = no growth, -100 = all killed)
Details: 10 µM unless noted

Structure (SMILES)	growth
CCCCN1C(=O)/C(=c2\sc3n(c2=O)C2C(NN=3)N(CC)C(=O)N2CC)c2cccc(C)c21 (centres undefined)	21.1% (inactive)
Brc1cc(-c2cc(-c3ccc4c(c3)OC=CO4)[nH]n2)cs1	25.1% (inactive)
N#C/C(=C\c1cccc2c1OCO2)C(=O)Nc1sc2c(c1C#N)CCCC2	97.6% (inactive)
CN1CCN(Cc2ccc(NC(=O)c3cncc(C#Cc4cnc5ccc(O[C@@H]6CCOC6)nn45)c3)cc2C(F)(F)F)CC1	-68.1% (active)
CCN(CC)CCOc1ccc(C(=C(C)c2ccc(OC)cc2)c2ccc(OCCN(CC)CC)cc2)cc1	-64.5% (active)
O=c1nc(Nc2ccc([N+](=O)[O-])cc2O)sc2ccccc12	18.1% (inactive)
O=C(CCCCCCNC(=O)c1csc(Br)n1)NO	26.7% (inactive)
COC(=O)[C@@H](Cc1c[nH]c2ccccc12)NC(=O)CCCCOc1cc(O)c2c(=O)cc(-c3ccccc3)oc2c1	94.9% (inactive)
Clc1cccc(/C=N/Nc2nc(N/N=C/c3cccc(Cl)c3)nc(N3CCCCC3)n2)c1	83.1% (inactive)
COC(=O)c1ccc(NC2=C(Cl)C(=O)C(C)=C(C)C2=O)cc1	35.9% (inactive)
O=C(CSc1nnc(-c2ccc(Cl)cc2)n1-c1ccccc1)Nc1ccccc1Cl	66.4% (inactive)
CN(C)CCNc1ccc2ncc(C#Cc3cncc(C(=O)Nc4ccc(CN5CCN(C)CC5)c(C(F)(F)F)c4)c3)n2n1	-51.9% (active)
Cc1cc(=O)oc2cc(OCCCOc3ccc(/C=C/C(=O)Nc4ccc(Br)cc4)cc3)ccc12	58.9% (inactive)
CC(=O)OC[C@@]12Oc3c(cccc3-c3ccc(O)c4c3O[C@]3(COC(C)=O)C(=C4O)C(=O)C[C@H](C)[C@@H]3OC(C)=O)C(O)=C1C(=O)C[C@H](C)[C@@H]2OC(C)=O	5.84% (active)
COc1ccc(/C=N/NC(=O)CSc2nc(-c3cnccn3)cc(-c3cccs3)c2C#N)cc1OC	53.7% (inactive)
O=c1c2cc(-c3ccc(F)cc3F)ccc2n(O)c(=O)n1-c1cccc(C(F)(F)F)c1	1.33% (active)
C#C[C@]1(O)CC[C@H]2[C@@H]3CC=C4c5sc(Nc6ncccc6C)nc5CC[C@]4(C)[C@H]3CC[C@@]21C	-48.8% (active)
CCCCCc1ccc(S(=O)(=O)Nc2cc(-c3csc(N)n3)ccc2OC)cc1	66.1% (inactive)
O=c1oc2ccc(-c3ccc(F)cc3F)cc2c(=O)n1-c1ccc(Br)cc1F	58.5% (inactive)
